This is a sample that favours compounds with a hit; in the whole collection about 3.5% have one here.
Myeloid diff 2: promotes myeloid progenitor differentiation; ER-HoxA9 myeloid progenitors, lysozyme-GFP differentiation, flow cytometry; calls only at 10 µM; actives 1% (n = 360,000);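 active = normalized GFP-positive differentiation at or above the plate's own cutoff, the solvent-only control mean plus 3 SD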;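 also: cells exposed to compound for four days before flow analysis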
SKN-1 block: C. elegans SKN-1 inhibition; inhibition, % at 21.8 µM; actives 0.49% (n = 360,000); C. elegans VP596 Pgst-4::GFP/RFP ratio, acrylamide-induced, 24 h; AID 624304;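 active = interference check ratio from 0.5 to 1.5 plus GFP to RFP signal ratio inhibition reaching or exceeding a fixed threshold, cut at about 30% in these data, passing the limit was not always enough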
ATG4B inh: ATG4B (human) cysteine protease inhibition. inhibition, % at 8.33 µM. ATG4B cleavage of LC3-PLA2, NBD-HPC fluorescence, 1 h. Q9Y4P1. AID 504462. actives 0.51% (n = 340,000); in the data active = inhibition above about 40%
CHRM1 antagonist: blocks human M1 muscarinic receptor. actives 1.3% (n = 360,000). CHO-K1 hM1, Fluo-8 calcium fluorescence, ACh EC80 antagonist. inhibition, % at 3 µM;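 active = percent inhibition above its own plate's cutoff, namely the mean of that plate's compound wells plus 3 SD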;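 also: peak over basal fluorescence ratio during 140 s after agonist addition; 0% = ACh EC80 plus DMSO and 100% = DMSO alone without agonist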
Target sequence (P11229 whole entry, looked up): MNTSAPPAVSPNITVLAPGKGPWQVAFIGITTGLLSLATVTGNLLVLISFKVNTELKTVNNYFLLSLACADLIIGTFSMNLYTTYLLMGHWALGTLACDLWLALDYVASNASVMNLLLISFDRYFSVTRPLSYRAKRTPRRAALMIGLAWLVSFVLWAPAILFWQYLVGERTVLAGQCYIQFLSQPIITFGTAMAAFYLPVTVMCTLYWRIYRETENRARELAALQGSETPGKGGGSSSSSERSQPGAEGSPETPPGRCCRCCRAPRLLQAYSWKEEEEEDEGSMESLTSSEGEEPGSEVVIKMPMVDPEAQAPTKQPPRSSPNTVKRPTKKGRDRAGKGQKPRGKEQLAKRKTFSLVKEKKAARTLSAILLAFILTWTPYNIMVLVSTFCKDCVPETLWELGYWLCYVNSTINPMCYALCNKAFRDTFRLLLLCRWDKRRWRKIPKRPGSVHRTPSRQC
M1 ag: human M1 muscarinic receptor agonism. AID 588814. P11229. actives 0.33% (n = 360,000). CHO-K1 hM1, Fluo-8 calcium fluorescence, agonist mode; 0% DMSO, 100% acetylcholine EC100. activation, % at 3 µM;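 active = activation above the run's mean compound activation plus 3 SD, cut at about 16% in these data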;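 also: peak over basal fluorescence ratio within a 140 s kinetic read after compound addition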
M1 PAM: positive allosteric modulators of human M1 muscarinic receptor. P11229. AID 588819. actives 0.088% (n = 360,000). activation, % at 3 µM. CHO-K1 hM1, Fluo-8 calcium fluorescence, ACh EC20; 0% = ACh EC20, 100% = maximal ACh; in the data active = activation above about 19%, passing the limit was not always enough
* marks the source's active call; other numbers are inactive results; i = inactive; ? = inconclusive; / = no result given; + = active, no number.

SMILES | Myeloid diff 2 | SKN-1 block | ATG4B inh | CHRM1 antagonist | M1 ag | M1 PAM
CC(N)c1csc(NC(=O)c2cc(C(C)(C)C)nn2Cc2ccccc2)n1 (stereo not given) | i | -6 | / | -2 | -4 | 4
COc1ccc(OCc2cc(C(=O)NCCN3CCCc4ccccc43)no2)c(Cl)c1 | i | -1 | -5 | 53* | -5 | -22
O=C(NCCCN1CCOCC1)c1ccc(/C=C2\Oc3ccccc3N(Cc3ccccc3F)C2=O)cc1 | i | -16 | -5 | 13 | -4 | -3
N#Cc1c(-c2ccccc2Cl)cc(C2CC2)nc1N | i | 6 | -1 | -3 | 42* | 8
O=C1NC[C@@H](c2ccccc2)OC(=O)[C@@H](Cc2ccc(F)cc2)CC/C=C/C[C@H]1CC(=O)N(CCO)Cc1ccccc1 | ? | -4 | 1 | 7 | -7 | -6
CCOc1ccc(-c2nc(N)ncc2Oc2ccccc2Br)c(O)c1 | i | 23 | -8 | 12 | -4 | -5
O=C(c1ccc(-c2cccc(C(F)(F)F)c2)o1)N1CCOCC1 | i | 45* | -12 | -1 | -3 | -1
O=S(=O)(NCC1CN(S(=O)(=O)c2c(F)cccc2F)C1)c1ccc2c(c1)OCCO2 | i | -4 | -1 | 24 | 0 | -16
Fc1ccc(-c2ccc3c(c2)C2CC3CCN2)cc1 (stereo not given) | i | 4 | 7 | 39* | -4 | -30
CCN(CC)C(=S)SCC(=O)c1ccc(F)cc1 | i | -8 | -2 | 24* | -1 | -4
CCn1c(CC(=O)Nc2ccc(F)cc2)nnc1SCC(=O)Nc1nncs1 | i | 9 | -5 | 3 | 0 | -2
Cc1ccc(-c2nc3ccc(Cl)cn3c2Cc2ccsc2)cc1 | i | 35 | / | -35 | -5 | 5
Cc1c(CCOC(=O)CC23CC4CC(CC(C)(C4)C2)C3)sc[n+]1CC(=O)c1ccccc1 | i | 4 | 18 | 13 | -7 | -10
CCN1CCN(CCCNC(=O)c2ccc(/C=C3/Sc4ccccc4N(Cc4ccccc4F)C3=O)cc2)CC1 | i | -4 | 9 | 29* | -3 | -17
CCCNC(=O)Nc1nnc(C2CC2)s1 | i | 7 | -3 | -6 | -9 | 11
Clc1ccc(-c2nc3c4ccccc4ccn3c2Cc2ccsc2)cc1 | i | 21 | / | / | / | /
CCN(CC)CC#CCC(O)(c1ccccc1)C1CCCCC1 (stereo not given) | i | -1 | 0 | 99* | -15 | -38
Cc1ccc(-c2c[n+]3c(n2-c2ccccc2)SCC3)cc1 | ? | -3 | -6 | 54* | -8 | -21
CCn1c(C)nc2cc(C(=O)OC(C(F)(F)C(F)F)C(F)(F)C(F)F)ccc21 | i | 15 | -6 | 29* | 1 | -12
CCc1cc(C(=O)N2CCCC(C(=O)c3ccc(Oc4ccccc4)cc3)C2)n(C)n1 (stereo not given) | i | 4 | -3 | -2 | -2 | -4
CCN(C(=O)COc1cc(=O)n(CC)c2ccccc12)c1cccc(Cl)c1 | i | 1 | -8 | 8 | -2 | -7
CC(C)C[C@H](NC(=O)N1CCn2c1nc1ccccc12)C(=O)N[C@@H](Cc1ccccc1)C(=O)O | i | -4 | -9 | -7 | -3 | 4
CCCCC[C@@H](C)N1C[C@@H](COCc2ccccc2)Oc2cc(N3CCC[C@@H]3COC)ccc2S1(=O)=O | i | 19 | / | / | / | /
Cc1ccc(CN2CCC(Oc3ccc(C(=O)NCc4ccccn4)cc3)CC2)o1 | i | 5 | -5 | 0 | -6 | 1
OC(C#CCN1CCCC1)c1ccccc1 (stereo not given) | i | 5 | 5 | 17 | -12 | -20
SMILES | Myeloid diff 2 | SKN-1 block | ATG4B inh | CHRM1 antagonist | M1 ag | M1 PAM
Cn1c(=O)oc2cc(S(=O)(=O)N3CCN(c4ccccc4)CC3)ccc21 | + | 3 | -6 | 2 | 0 | 7
CC(=O)Oc1ccc(C2=NN(c3ccccc3)C(c3ccccc3)C2)cc1 (stereo not given) | i | -8 | -2 | 1 | -2 | -1
CN(Cc1ccccc1)C(=O)c1ccc(NC(=O)Cc2cccc(NC(=O)C3CCN(C(=O)C4CCC4)CC3)c2)cc1 | i | -14 | -2 | -3 | -3 | 6
CCCCCCCCCn1c2c(c(=N)c3c1CCC3)CCCC2 | ? | 10 | 9 | 49* | -1 | -25
NNc1nc2c(F)cccc2s1 | i | 3 | -5 | -15 | -7 | -7
CCC(CC)C(=O)NCc1ccc2c(c1)cc(C)n2C | i | 40 | -4 | -7 | -4 | 7
O=C(CS(=O)(=O)c1cn(CC(=O)N2CCOCC2)c2ccccc12)NCc1ccc(F)cc1 | i | -4 | -1 | -4 | -2 | -6
Cc1cccc(-n2c(SCc3cc(=O)n4ccsc4n3)nc3ccccc3c2=O)c1 | i | 25 | 4 | -56 | 0 | 9
CCN(CC)CCn1c2c(c(SCC(=O)Nc3ccc4c(c3)OCCO4)nc1=O)CCCC2 | i | 10 | 0 | -15 | -7 | 1
O=[N+]([O-])c1ccc(CSc2nc3ccccc3o2)cc1 | i | 69* | -1 | -13 | -3 | 5
CN1CCN(C2Cc3cc(Cl)ccc3Sc3cc(F)ccc32)CC1 (stereo not given) | i | -9 | 1 | 99* | -5 | -26
COc1ccc(-c2c(NC(=O)CC(C)C)n(C)c3ccccc3c2=O)cc1OC | i | -14 | 7 | -16 | -3 | 17
Clc1ccc2c(N/N=C/c3ccc(Br)cc3)ccnc2c1 | ? | 8 | 31 | 4 | -6 | -10
CCCS(=O)(=O)NC(=O)C1(C)CCCN(C(=O)c2sccc2C)C1 (stereo not given) | i | 10 | / | -9 | -2 | 8
CC1CC(C)(C)OC(C[N+]2(C)CCCCC2)O1 (stereo not given) | i | -4 | 1 | 35* | -6 | -15
COCCN(C(=O)COC(=O)C1CC(=O)N(c2ccc(C)cc2)C1)c1c(N)n(Cc2ccccc2)c(=O)[nH]c1=O (stereo not given) | i | -26 | / | -9 | -3 | 6
CCc1cccc(C)c1NC(=S)NCc1ccc2c(c1)cc(C)n2C | i | 97* | 13 | 9 | -10 | -5
O=C1C=CN(C2OC(CO)C(O)C2O)C(=O)C1 (stereo not given) | + | 6 | / | -18 | -1 | 6
CCSCCCn1[nH]c2ccccc2c1=O | i | -13 | / | -4 | 5 | 18
COC(=O)[C@H](Cc1ccccc1)NC(=O)[C@@H](N)CC(=O)OCc1ccccc1 | + | -2 | 6 | -7 | -1 | 6
O=[N+]([O-])c1ccc(NC(=S)NCCc2ccccc2)cc1 | i | -2 | -9 | 39* | -4 | -28
Oc1ccc2ccccc2c1CN1CCN(C/C=C/c2ccccc2)CC1 | i | -1 | 6 | 77* | -7 | -30
